{"source": "paper PMC7862700", "about": "“An all-to-all approach to the identification of sequence-specific readers for epigenetic DNA modifications on cytosine”", "experiment_in_all_cases": "DAPPL (digital affinity profiling via proximity ligation, sequencing); 10 mM Tris-HCl pH 7.5, 50 mM NaCl, 1 mM DTT, 4% glycerol, room temperature, 30 min; GST-TFs on glutathione beads, 16-mer random dsDNA library, 0.1% formaldehyde crosslink after washing; high values mean tight binding", "conditions_in_all_cases": "protein: recombinant; tags: N-terminal GST; dsDNA, one strand shown", "key": {"FLI1": {"molecular_target": "T1, FLI1 (Homo sapiens, UniProt Q01543 1-452)", "T1 sequence": "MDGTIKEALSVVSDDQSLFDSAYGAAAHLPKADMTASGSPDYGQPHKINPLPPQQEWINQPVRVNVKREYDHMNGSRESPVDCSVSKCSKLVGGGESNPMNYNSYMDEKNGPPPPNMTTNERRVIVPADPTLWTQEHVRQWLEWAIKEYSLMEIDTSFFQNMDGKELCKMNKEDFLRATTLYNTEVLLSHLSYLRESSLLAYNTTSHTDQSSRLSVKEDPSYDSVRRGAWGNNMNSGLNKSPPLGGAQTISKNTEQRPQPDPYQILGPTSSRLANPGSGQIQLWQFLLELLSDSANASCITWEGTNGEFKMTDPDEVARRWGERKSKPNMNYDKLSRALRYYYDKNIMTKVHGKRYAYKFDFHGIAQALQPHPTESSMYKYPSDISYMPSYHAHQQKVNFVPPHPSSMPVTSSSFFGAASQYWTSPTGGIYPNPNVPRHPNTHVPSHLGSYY", "how_it_was_run": "(§1)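 Human transcription factors fused to GST were expressed in yeast, captured on glutathione beads, given DNA barcodes and pooled with a GST-only negative control. Pools were incubated with 200 nmole of a 16-mer random double-stranded DNA library in Tris/NaCl/DTT/glycerol buffer at room temperature for 30 min. They were then washed, crosslinked with 0.1% formaldehyde, proximity-ligated (BsaI/T4 ligase, 1 h, 37 °C), PCR-amplified and sequenced on an Illumina NextSeq500. Binding signal is each 6-mer's read frequency for a factor divided by its frequency for the GST control.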"}, "ELK1": {"molecular_target": "T2, ELK1 (Homo sapiens, UniProt P19419 1-428)", "T2 sequence": "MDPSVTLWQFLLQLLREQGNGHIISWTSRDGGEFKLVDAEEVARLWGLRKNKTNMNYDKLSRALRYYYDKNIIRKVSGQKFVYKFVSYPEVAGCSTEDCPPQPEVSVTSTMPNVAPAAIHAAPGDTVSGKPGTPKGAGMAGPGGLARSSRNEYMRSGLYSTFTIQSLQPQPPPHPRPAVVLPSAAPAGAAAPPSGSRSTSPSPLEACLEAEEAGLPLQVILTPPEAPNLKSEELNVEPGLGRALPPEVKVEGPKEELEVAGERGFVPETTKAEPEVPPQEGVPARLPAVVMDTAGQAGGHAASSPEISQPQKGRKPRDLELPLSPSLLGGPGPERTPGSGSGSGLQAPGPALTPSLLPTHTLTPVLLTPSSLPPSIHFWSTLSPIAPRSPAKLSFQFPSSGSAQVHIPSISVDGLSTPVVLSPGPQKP", "how_it_was_run": "as §1"}, "GABPA": {"molecular_target": "T3, GABPA (Homo sapiens, UniProt Q06546 1-454)", "T3 sequence": "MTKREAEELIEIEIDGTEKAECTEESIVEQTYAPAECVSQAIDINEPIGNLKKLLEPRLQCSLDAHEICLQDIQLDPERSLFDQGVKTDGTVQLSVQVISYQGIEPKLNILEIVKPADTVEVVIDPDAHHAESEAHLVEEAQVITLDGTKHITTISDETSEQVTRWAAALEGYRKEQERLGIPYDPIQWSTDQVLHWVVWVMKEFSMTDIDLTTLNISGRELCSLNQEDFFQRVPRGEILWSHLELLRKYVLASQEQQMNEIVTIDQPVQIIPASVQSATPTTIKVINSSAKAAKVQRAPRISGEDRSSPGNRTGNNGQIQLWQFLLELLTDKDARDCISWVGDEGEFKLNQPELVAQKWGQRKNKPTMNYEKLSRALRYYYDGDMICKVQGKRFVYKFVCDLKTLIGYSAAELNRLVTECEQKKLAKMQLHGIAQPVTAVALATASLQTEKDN", "how_it_was_run": "as §1"}, "ERG": {"molecular_target": "T4, ERG (Homo sapiens, UniProt P11308 1-479)", "T4 sequence": "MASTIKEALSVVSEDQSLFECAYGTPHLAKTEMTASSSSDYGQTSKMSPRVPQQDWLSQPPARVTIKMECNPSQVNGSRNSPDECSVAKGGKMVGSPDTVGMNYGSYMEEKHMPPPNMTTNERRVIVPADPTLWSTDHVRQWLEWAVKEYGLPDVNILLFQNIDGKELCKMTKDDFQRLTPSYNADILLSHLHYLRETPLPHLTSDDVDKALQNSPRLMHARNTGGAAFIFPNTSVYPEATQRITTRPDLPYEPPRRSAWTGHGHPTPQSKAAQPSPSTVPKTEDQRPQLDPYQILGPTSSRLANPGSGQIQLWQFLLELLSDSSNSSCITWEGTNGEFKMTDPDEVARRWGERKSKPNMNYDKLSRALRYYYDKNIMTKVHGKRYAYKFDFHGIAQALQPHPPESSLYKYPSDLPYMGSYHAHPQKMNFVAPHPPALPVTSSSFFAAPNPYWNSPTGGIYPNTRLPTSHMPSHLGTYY", "how_it_was_run": "as §1"}, "ELF1": {"molecular_target": "ELF1 (Homo sapiens, UniProt P32519 1-619)", "sequence (P32519 whole entry)": "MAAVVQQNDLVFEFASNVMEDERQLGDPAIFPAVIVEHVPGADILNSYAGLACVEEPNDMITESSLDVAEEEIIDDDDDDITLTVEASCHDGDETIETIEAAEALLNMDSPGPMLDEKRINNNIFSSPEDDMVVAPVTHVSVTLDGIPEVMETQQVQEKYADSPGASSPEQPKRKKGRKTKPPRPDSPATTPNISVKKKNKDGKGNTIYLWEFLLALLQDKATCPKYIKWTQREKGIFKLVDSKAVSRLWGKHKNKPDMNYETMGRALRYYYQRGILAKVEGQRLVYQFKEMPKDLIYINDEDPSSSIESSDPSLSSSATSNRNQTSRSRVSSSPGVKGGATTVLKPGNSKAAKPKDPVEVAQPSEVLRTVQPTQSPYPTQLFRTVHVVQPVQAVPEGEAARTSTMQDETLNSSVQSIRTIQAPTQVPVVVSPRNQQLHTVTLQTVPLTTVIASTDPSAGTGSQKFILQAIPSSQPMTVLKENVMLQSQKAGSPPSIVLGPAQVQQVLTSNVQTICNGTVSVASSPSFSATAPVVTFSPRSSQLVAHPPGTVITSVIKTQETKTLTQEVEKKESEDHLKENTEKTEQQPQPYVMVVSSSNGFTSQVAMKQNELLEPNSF", "how_it_was_run": "as §1"}, "EHF": {"molecular_target": "T5, EHF (Homo sapiens, UniProt Q9NZC4 1-300)", "T5 sequence": "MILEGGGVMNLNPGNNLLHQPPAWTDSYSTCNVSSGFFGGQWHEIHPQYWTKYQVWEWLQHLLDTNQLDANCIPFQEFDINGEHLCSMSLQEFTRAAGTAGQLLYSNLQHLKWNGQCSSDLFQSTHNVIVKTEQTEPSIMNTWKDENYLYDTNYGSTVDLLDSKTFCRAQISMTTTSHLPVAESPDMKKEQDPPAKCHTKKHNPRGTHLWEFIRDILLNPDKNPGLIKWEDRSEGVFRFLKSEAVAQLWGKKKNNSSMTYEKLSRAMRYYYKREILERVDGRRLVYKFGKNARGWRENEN", "how_it_was_run": "as §1"}, "SPIB": {"molecular_target": "SPIB (Homo sapiens, UniProt Q01892 1-262)", "sequence (Q01892 whole entry)": "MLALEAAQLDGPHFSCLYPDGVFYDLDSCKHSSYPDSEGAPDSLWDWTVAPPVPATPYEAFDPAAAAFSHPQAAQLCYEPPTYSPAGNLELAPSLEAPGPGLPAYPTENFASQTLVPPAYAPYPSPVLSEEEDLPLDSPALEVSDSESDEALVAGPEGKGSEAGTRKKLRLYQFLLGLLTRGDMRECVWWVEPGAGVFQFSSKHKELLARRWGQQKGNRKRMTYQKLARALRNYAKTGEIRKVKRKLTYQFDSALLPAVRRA", "how_it_was_run": "as §1"}, "ELK3": {"molecular_target": "T6, ELK3 (Homo sapiens, UniProt P41970 1-407)", "T6 sequence": "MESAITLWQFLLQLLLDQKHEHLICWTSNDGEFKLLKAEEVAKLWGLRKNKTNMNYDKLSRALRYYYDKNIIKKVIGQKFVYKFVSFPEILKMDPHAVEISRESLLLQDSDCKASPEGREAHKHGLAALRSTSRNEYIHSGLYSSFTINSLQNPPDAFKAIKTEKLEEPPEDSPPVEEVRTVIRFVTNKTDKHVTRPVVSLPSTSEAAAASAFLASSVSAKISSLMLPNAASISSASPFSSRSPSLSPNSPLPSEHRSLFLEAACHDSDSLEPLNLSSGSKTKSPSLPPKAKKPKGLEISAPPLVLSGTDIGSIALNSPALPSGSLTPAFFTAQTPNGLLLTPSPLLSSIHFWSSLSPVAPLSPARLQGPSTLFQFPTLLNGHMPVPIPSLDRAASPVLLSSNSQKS", "how_it_was_run": "as §1"}, "SPIC": {"molecular_target": "T7, SPIC (Homo sapiens, UniProt Q8N5J4 1-248)", "T7 sequence": "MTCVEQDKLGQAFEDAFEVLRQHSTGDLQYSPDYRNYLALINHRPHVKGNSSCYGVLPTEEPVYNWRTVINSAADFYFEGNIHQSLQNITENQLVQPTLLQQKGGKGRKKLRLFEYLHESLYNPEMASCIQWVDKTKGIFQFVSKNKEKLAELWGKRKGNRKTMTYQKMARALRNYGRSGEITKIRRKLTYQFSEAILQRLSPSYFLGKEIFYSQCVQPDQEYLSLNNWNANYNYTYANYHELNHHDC", "how_it_was_run": "as §1"}}}
{"sequence": "CGTCTG", "values": [{"measurement": "binding signal", "setting": "FLI1", "result": "1.13 fold enrichment (6-mer frequency, TF over GST control)"}, {"measurement": "binding signal", "setting": "ELK1", "result": "1.06 fold enrichment (6-mer frequency, TF over GST control)"}, {"measurement": "binding signal", "setting": "GABPA", "result": "1.06 fold enrichment (6-mer frequency, TF over GST control)"}, {"measurement": "binding signal", "setting": "ERG", "result": "1.11 fold enrichment (6-mer frequency, TF over GST control)"}, {"measurement": "binding signal", "setting": "ELF1", "result": "1.11 fold enrichment (6-mer frequency, TF over GST control)"}, {"measurement": "binding signal", "setting": "EHF", "result": "1.07 fold enrichment (6-mer frequency, TF over GST control)"}, {"measurement": "binding signal", "setting": "SPIB", "result": "1.18 fold enrichment (6-mer frequency, TF over GST control)"}, {"measurement": "binding signal", "setting": "ELK3", "result": "1.05 fold enrichment (6-mer frequency, TF over GST control)"}, {"measurement": "binding signal", "setting": "SPIC", "result": "1.17 fold enrichment (6-mer frequency, TF over GST control)"}]}
